# Among all 370,000 compounds or so, about 500 (0.14%) were called active. About 2% were inconclusive and are not listed. The sample holds actives, similar compounds and a random draw of the others, so the mix is not that of the screen. Values without a mark were called inactive. Calls come from the whole dose curve; as a rule, active = well fitted activation curve with a large enough effect; inconclusive = small, poorly fitted or top-dose-only effect; inactive = no such curve, though single readings can be large or run the other way.
# Experiment: qHTS of alpha-syn Inhibitors; note: nearly all actives have a fitted effect of over 65% in size; for growth rescue (activation): % of control where 0% means no effect
# Conditions: Yeast expressing alpha-synuclein, BacTiter-Glo, 24 h; Potency: growth rescue; series mostly up to 46.1 µM; growth rescue (activation): at the top concentration
# From the text: The goal of this project is to identify new chemical probes capable of reversing the toxicity associated with the Parkinson disease-related protein, alpha-synuclein. Compounds will be selected on their ability to restore growth in yeast cells expressing toxic levels of alpha-synuclein. These compounds will provide a complementary approach to deciphering the tangled mechanisms of toxicity and protection that we have uncovered through genome-wide genetic screens and are beginning to uncover in a large-scale proteomics analysis with mass spectroscopy. To this end, a miniaturized assay was developed to be screened against the Molecular Libraries Small Molecule Repository (MLSMR) to discover alpha-synuclein inhibitors. Please note that in the set-up this yeast-based assay compounds that inhibit as alpha-syn, have a read-out as activators. NIH Chemical Genomics Center [NCGC] NIH Molecular Libraries Probe Centers Network [MLPCN] MLPCN Grant: NS060957 Assay Submitter (PI): Susan Lindquist, Whitehead Institute/MIT
# Dispense 2.5 microL yeast galactose medium per 1536-well plate, pin compound, dispense 2.5 microL alpha-synuclein expressing yeast in galactose medium at OD600=0.02 (pregrown in raffinose medium to mid-log phase) per well, incubate for 24 hr at 30 deg C, and cell growth will be measured using 5 microL of Bactiter/Glo reagent to entire plate and read using Luminescence Protocol in ViewLux.
# Potency is the fitted concentration of half-maximal effect.
SMILES,Potency,growth rescue (activation) [%]
O=C(NCC1=C(c2ccc3ccccc3c2)C[C@@H]2CC[C@H]1N2Cc1ccco1)c1cccs1,3.55 µM (active),–
O=C(O)/C=C/c1ccc2c(c1)OCO2,–,6.25
CC(=O)c1c(O)c(C)c(O)c(Cc2c(O)c3c(c(C(=O)/C=C/c4ccccc4)c2O)OC(C)(C)C=C3)c1O,inactive,–
COc1ccc(NC(=O)Nc2cccc3cccnc23)cc1,–,-35.2
N#Cc1c(Cl)c(Cl)c(Cl)c(C#N)c1Cl,–,-87.2
Cc1ncoc1C(=O)NCC1=C(c2cccc3ccccc23)C[C@@H]2CC[C@H]1N2Cc1ccco1,–,24.8
C[C@@H]1C[C@@H]2O[C@H]2/C=C\C=C\C(=O)Cc2c(Cl)c(O)cc(O)c2C(=O)O1,7.94 µM (active),–
CC(=O)NCC1=C(c2ccc3ccccc3c2)C[C@@H]2CC[C@H]1N2Cc1ccco1,–,-5.06
c1ccc(Cc2nn3c(Cn4cnc5ccccc54)nnc3s2)cc1,–,-33.2

# From PubChem BioAssay AID652106 (National Center for Advancing Translational Sciences (NCATS), 2013)
